Measurements published in PubChem BioAssay (NCATS).
“And” between values parts separate entries of the source, which are not always exact repeats. Equal values may be shown once. Inconclusive results are not listed. The source made the active and inactive calls. Calls follow the shape of the dose curve; as a rule, active = well fitted inhibition curve with a large enough effect in the signal ratio, with a control signal flat (not every such curve was filed as active); inconclusive = small, poorly fitted or top-dose-only effect, or effect the other way, or a change in a side signal; inactive = no such curve, though single readings can be large or run the other way; the % refers to the signal ratio.
% is scaled to controls: 0 for no effect and ±100 for the full control effect.

Each compound was assayed against Retinoic acid receptor RXR-alpha (Homo sapiens) (UniProt P19793) (assay: qHTS assay for small molecule antagonists of retinoid X receptor alpha signaling (AID 588546)). Settings: HEK293T RXRa-UAS-bla, beta-lactamase ratio, antagonist mode.
Sequence of Retinoic acid receptor RXR-alpha (Homo sapiens) (P19793 whole entry, looked up): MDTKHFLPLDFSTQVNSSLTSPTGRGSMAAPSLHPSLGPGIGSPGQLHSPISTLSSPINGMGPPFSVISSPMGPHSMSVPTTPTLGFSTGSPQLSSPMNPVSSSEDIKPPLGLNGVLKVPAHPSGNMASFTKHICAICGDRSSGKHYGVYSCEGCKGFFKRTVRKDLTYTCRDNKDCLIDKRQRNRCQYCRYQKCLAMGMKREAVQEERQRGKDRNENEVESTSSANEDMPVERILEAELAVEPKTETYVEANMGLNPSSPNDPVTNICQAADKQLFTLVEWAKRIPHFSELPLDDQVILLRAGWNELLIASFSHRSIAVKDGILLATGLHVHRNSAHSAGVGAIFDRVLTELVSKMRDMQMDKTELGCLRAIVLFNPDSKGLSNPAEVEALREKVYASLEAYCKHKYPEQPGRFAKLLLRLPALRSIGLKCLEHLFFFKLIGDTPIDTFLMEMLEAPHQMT
Source text: NIH Chemical Genomics Center [NCGC] U.S. Environmental Protection Agency [EPA] National Institutes of Environmental Health Sciences [NIEHS] National Toxicology Program [NTP] NCGC Assay Overview The Retinoid X receptor (RXR), a nuclear hormone receptor is expressed in liver, spleen, placenta, epidermis, central nervous system. These receptors are able to form homo and heterodimers with other nuclear receptors and due to this heterodimerizing ability, RXR functions as master regulators producing diverse physiological effects. Three subtypes of RXR exist; alpha, beta and gamma. Retinoid X receptor alpha (RXR-alpha) has potential roles in metabolic signaling pathways, skin alopecia, dermal cysts, cardiac development, insulin sensitization etc. Therefore screening environmental chemicals on RXR-alpha signaling can be used for the studies focused on such therapeutic applications.
NCGC Assay Protocol Summary Using a beta-lactamase reporter-gene under control of Retinoid X receptor--alpha (RXR-alpha) response element, a cell-based assay [GeneBLAzer (RXR-alpha -UAS-bla assay developed by Invitrogen] was used to measure RXR-alpha ligands signaling. GeneBLAzer RXR-alpha -UAS-bla HEK293T cells were used with assay medium containing 2% charcoal-stripped FBS. The assay was performed in clear bottom black Greiner 1536-well plates. Library compounds were measured for their ability to inhibit the reporter gene activity. Compounds were screened in a titration series in 1536-well format. The fluorescence intensity (405 nm excitation, 460/530 nm emission) was measured using an EnVision plate reader. Data was normalized relative to 9-cis-retinoic acid control (500 nM, 100%), and DMSO only wells (basal, 0%). Concentration-response titration points for each compound were fitted to the Hill equation yielding concentrations of half-maximal inhibition (IC50) and maximal response (efficacy) values. qHTS protocol for RXR-alpha beta-lactamase assay in antagonist mode [Step] [Parameter] [Value] [Description] 1. Reagent; 5 uL; 2500 cells/well 2. Incubation; 37 C for 4 hrs 3. Compounds; 23 nL; 0.59 nM to 92 uM 4. Controls (DMSO); 23 nL 5. Agonist (Stimulator); 1uL; 9-cis-retinoic acid at 500 nM and 100 nM final concentrations 6. Incubation; 37 C for 18 hrs 7. Detection reagent; 1 uL of CCF4-dye 8. Incubation; RT for 2 hrs 9. Detection; Fluorescence; Envision plate reader
For `COc1ccc(Cl)cc1C(=O)NCCc1ccc(S(=O)(=O)NC(=O)NC2CCCCC2)cc1`, the max response was -9.84% (inactive).
For `CN(C)CCCN1c2ccccc2Sc2ccc(Cl)cc21`, the max response was -16.5% (inactive).
`COc1ccccc1O` was tested, and the max response was 0.752% (inactive) and 5.31% (inactive) and 3.65% (inactive).
With `NCCNCCNCCN` the max response was 10.1% (inactive).
`COC(=O)C1=C(C)NC(C)=C(C(=O)OC)C1c1ccccc1[N+](=O)[O-]` was tested, and the max response was 23.4% (inactive).
With `O=S(=O)(O)NC1CCCCC1` the max response was 5.18% (inactive).
With `CC(O)CN(CCN(CC(C)O)CC(C)O)CC(C)O` (configuration not stated) the max response was -14.1% (inactive).
`CCCCC(CC)COC(=O)c1ccccc1O` (configuration not stated) was tested, and the max response was 6.6% (inactive).
`CC12CCC(CC1)C(C)(C)O2` was tested, and the max response was 10.3% (inactive).
In the case of `CCOC(=O)c1ccc(O)cc1`, the max response is reported as 4.29% (inactive).
For `Nc1ccc(S(=O)(=O)Nc2nccs2)cc1`, the max response was 19.3% (inactive).
For `Oc1cccc(O)c1`, the max response was 1.73% (inactive).
With `CC(O)COc1ccccc1` (configuration not stated) the max response was -2.29% (inactive).
With `CNC(=O)Oc1ccc2c(c1)[C@]1(C)CCN(C)[C@@H]1N2C` the max response was 1.77% (inactive).
For `[Cl][In]([Cl])[Cl]`, the max response was 17.5% (inactive).
With `C[C@]12CC[C@@H]3c4ccc(O)cc4CC[C@H]3[C@@H]1CCC2=O` the max response was -13% (inactive).
In the case of `Cc1cccc(Nc2cc(Cl)nc(SCC(=O)O)n2)c1C`, the max response is reported as -6.08% (inactive).
In the case of `CC1(C)[C@@H]2CC[C@@]1(C)C(=O)C2`, the max response is reported as 2.47% (inactive).
In the case of `O=C1O[C@H]([C@@H](O)CO)C(O)=C1O`, the max response is reported as 1.04% (inactive).
`C[C@]12C[C@H](O)[C@H]3[C@@H](CCC4=CC(=O)CC[C@@]43C)[C@@H]1CC[C@@H]2C(=O)CO` was tested, and the max response was 9.95% (inactive).
With `O=C1c2c(O)cccc2Cc2cccc(O)c21` the max response was 9.5% (inactive).
With `NCCNCCNCCNCCN` the max response was -26.1% (inactive).
In the case of `CN(C)CCOC(C)(c1ccccc1)c1ccccn1` (configuration not stated), the max response is reported as -25.1% (inactive).
In the case of `CCCCOC(=O)c1ccc(O)cc1`, the max response is reported as -15.2% (inactive) and -3.16% (inactive).
`CCCCCCCCCCCCOS(=O)(=O)O` was tested, and the max response was 6.26% (inactive) [middle of 4 runs].
For `CCCc1c(OCCCCc2nn[nH]n2)ccc(C(C)=O)c1O`, the max response was 3.05% (inactive).
In the case of `NC(=O)N/N=C/c1ccc([N+](=O)[O-])o1`, the max response is reported as 5.86% (inactive) and 14.5% (inactive).
